High-throughput results deposited in PubChem by The Scripps Research Institute Molecular Screening Center.
SMARCA2 activ = increases SMARCA2 function in MMTV reporter cells; MG213 cells, MMTV-luciferase reporter, dexamethasone, overnight; activation, % at 9.1 µM; actives 1% (n = 370,000); in the data active means activation above about 7.8%;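 further: 0% = vehicle wells and 100% = reference activator wells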
hcDAF12 agonist = H. contortus DAF-12 activation, primary screen. HEK293 hcDAF-12 lit1-tk-luc reporter, luminescence; 0% DMSO, 100% Δ7-dafachronic acid. activation, % at 6.8 µM. actives 1.4% (n = 370,000);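 active means activation above the mean of all tested compounds plus 3 SD, cut at about 5.5% in these data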;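 further: 100% = response to 3 µM Δ7-dafachronic acid high control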
DAX1 inh-1 = NR0B1 (DAX1) inhibition; AID 504766; HEK293 Gal4-DAX1 luciferase reporter, luminescence; P51843; actives 0.99% (n = 340,000); inhibition, % at 6.75 µM;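 active means inhibition above the mean over all tested compounds plus 3 SD, cut at about 4.2% in these data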;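 further: 0% = DAX1-transfected cells with DMSO and 100% = empty-vector control cells with DMSO; inhibition shows as a rise in luminescence from relieved DAX1 repression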
Target sequence (P51843 207-470 limits assumed): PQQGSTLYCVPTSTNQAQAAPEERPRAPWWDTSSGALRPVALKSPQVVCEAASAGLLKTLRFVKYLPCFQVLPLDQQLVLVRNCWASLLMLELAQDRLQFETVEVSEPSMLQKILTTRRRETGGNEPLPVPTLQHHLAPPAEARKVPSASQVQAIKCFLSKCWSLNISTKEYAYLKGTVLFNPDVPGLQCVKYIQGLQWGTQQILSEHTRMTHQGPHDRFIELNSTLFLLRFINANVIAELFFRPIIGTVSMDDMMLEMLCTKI
DAX1 inh-2 = inhibitors of DAX1 repression of SF-1 activated StAR promoter. AID 652010. actives 1.1% (n = 370,000). inhibition, % at 6.8 µM. HEK293T StAR-luciferase reporter, SF-1/DAX-1 repression relief;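 active means inhibition above the mean over all tested compounds plus 3 SD, cut at about 3.6% in these data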;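 further: 0% = DAX-1 cells with DMSO and 100% = cells lacking DAX-1 with DMSO; higher inhibition means more luminescence from relief of DAX-1 repression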
hgDAF12 agonist = activates the H. glycines DAF-12 receptor ligand-binding domain; HEK293 GAL4-hgDAF12 UAS-luciferase reporter, agonist luminescence; normalized to butyrate control; activation, % at 6.8 µM; actives 1.8% (n = 370,000);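 active means activation above a cutoff set at the mean of all screened compounds plus 3 SD, cut at about 10% in these data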;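 further: 0% = DMSO wells and 100% = sodium butyrate wells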
ssDAF-12 act = S. stercoralis DAF-12 activation, primary screen | actives 1% (n = 370,000) | HEK293 ssDAF-12/GRIP1 lit1-tk-luc reporter, luminescence; % of 3 µM dafachronic acid response | AID 652126 | activation, % at 6.8 µM;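 active means activation above the mean over all tested compounds plus 3 SD, cut at about 0.9% in these data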;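 further: 0% = DMSO-only wells and 100% = 3 µM delta7-dafachronic acid wells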
SMARCA2 act conf = SMARCA2 activation, confirmation screen | shares compounds with SMARCA2 activ | MG213 cells, MMTV-luciferase with dexamethasone, luminescence, overnight; MG213 cells expressing E1A, Rb sequestered; DMSO wells 0%, reference activator 100% | activation, % at 9.1 µM | actives 30% (n = 3,500) | AID 652260;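 active means activation above its plate's cutoff, the mean activation of tested wells plus 3 SD, cut at about 7.9% in these data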
GAL4-VP16 Luc = counter-screen for SMARCA2 activators: GAL4-VP16 luciferase reporter activation; HEK293 GAL4-VP16 pG5luc reporter, luciferase luminescence; scaled: DMSO wells 0%, SAHA wells 100%; actives 41% (n = 3,500); shares compounds with SMARCA2 activ; AID 686939; activation, % at 9.1 µM;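 active means activation above the solvent-only control well mean plus 3 SD, averaged across control plates, cut at about 5.2% in these data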
* marks the source's active call; other numbers are inactive results; nt = no result given. Hits are enriched below; roughly 4.8% of the tested compounds scored in any of these assays.

SMILES	SMARCA2 activ	hcDAF12 agonist	DAX1 inh-1	DAX1 inh-2	hgDAF12 agonist	ssDAF-12 act	SMARCA2 act conf	GAL4-VP16 Luc
C#CCNC(=O)C[C@@H]1C[C@@]2(C(=O)OC)CCCCC=C2N(Cc2ccc(Cl)cc2Cl)C1=O	-4.0	-0.5	nt	-1.1	-1.0	-0.8	nt	nt
O=C(N/N=C/C=C/c1ccccc1)NC1CCCCC1	0.6	2.6	1.9	-0.6	2.9	-1.2	nt	nt
CCOC(=O)C1=C(C)NC(C)=C(C(=O)OCC)C1C(=O)OCC(=O)NC1CCCCC1	-4.4	-3.3	-3.0	-2.8	-5.2	-1.9	nt	nt
CCN(C(=O)COC(=O)/C(C#N)=C/c1ccc(N(C)C)cc1)C1CCS(=O)(=O)C1 (centres undefined)	8.3*	2.4	3.0	1.5	2.0	-0.7	6.2	3.6
COc1cccc(-c2cc(C(=O)N3CCc4ccccc4C3)no2)c1	-3.0	0.8	0.8	-0.5	3.0	-1.3	nt	nt
Cc1cc(C)c2[nH]c(C(=O)Nc3ccc4c(c3)OCO4)cc2c1	8.0*	-0.6	-1.0	0.2	3.5	-1.9	-0.4	3.4
C=CCOc1ccc2oc(=O)cc(C)c2c1	10.0*	-2.7	-2.0	0.5	-1.9	-1.9	-2.2	0.2
CCn1c(C)nnc1SCC(=O)Nc1nccs1	-4.8	2.6	-1.4	0.5	-1.1	-0.4	nt	nt
O=C(c1cncnc1)N1CCC(n2nnc3ncccc32)CC1	-3.4	-2.4	nt	-0.7	-1.0	-1.0	nt	nt
Nc1nc2cc(S(=O)(=O)NC3=NCCCCC3)ccc2s1	9.8*	-2.1	3.2	-1.3	-3.1	-0.9	-2.4	0.0
C[C@H](CO)N1C[C@H](C)[C@@H](CN(C)C(=O)CCC(F)(F)F)OCc2cn(nn2)CCCC1=O	8.4*	-0.3	nt	-0.1	-1.2	-0.2	0.5	0.8
COc1ccc(-n2nc3c(N4CCC(C(=O)NCc5cccc(C)c5)CC4)nnc(C)c3c2C)cc1	14.1*	-2.3	0.4	-0.1	-2.4	-1.7	16.9*	0.8
CCNC(=S)NNC(=O)c1ccccc1Cl	8.2*	1.1	0.4	0.1	3.1	-1.9	6.0	-0.2
CCN(CC)CCCNC(=O)CNC(=O)c1nn(-c2ccc(OC)c(OC)c2)c(=O)c2ccccc12	-0.1	-1.0	1.1	0.0	1.4	-1.3	nt	nt
C(=NN1CCCCCC1)c1ccccc1	3.9	1.1	0.3	1.6	2.6	-1.0	nt	nt
C[C@@H]1CN([C@@H](C)CO)C(=O)CCCn2cc(nn2)CO[C@H]1CN(C)C(=O)CCCN(C)C	3.5	1.5	0.2	0.9	-0.1	-1.0	nt	nt
C[C@H](CO)N1C[C@H](C)[C@H](CN(C)Cc2ccc(F)cc2)Oc2ncc(Br)cc2C1=O	-0.5	0.9	nt	-0.6	-4.0	-0.6	nt	nt
COc1ccc(OCc2cccc(C(=O)Nc3cc(C)on3)c2)cc1	3.0	3.9	-4.2	2.2	10.3	0.2	nt	nt
CC(C)N(Cc1nccn1C)C(=O)CC1C(=O)NCCN1Cc1ccc(F)cc1 (centres undefined)	-0.1	0.5	0.0	-1.6	2.4	-1.7	nt	nt
CC(=O)N1CCN(c2ccnc3cc(Cl)ccc23)CC1	10.9*	0.3	0.8	0.0	-2.3	-2.1	-0.9	-1.1
COc1ccc(N2CCN(C(=O)c3cc(=O)c4ccc(C)cc4o3)CC2)cc1	11.8*	0.6	2.9	0.1	-0.9	-1.0	3.0	1.1
COc1ccccc1NC(=O)NCCC1=CCCCC1	-0.9	-1.5	-0.7	-0.4	-1.9	-1.7	nt	nt
COc1ccccc1NC(=O)Nc1nnc([C@@H]2C[C@H](O)[C@@H](CO)O2)s1	1.4	-0.4	nt	0.5	2.4	-0.2	nt	nt
O=C(COc1ccccc1)Nc1ccc(Cl)cn1	0.5	0.4	-0.5	1.1	2.2	-0.2	nt	nt
N#Cc1ccc(/C=C\c2nccc3c2[nH]c2ccccc23)cc1	9.9*	3.7	-1.8	-1.7	2.9	0.3	10.2*	-1.5
SMILES	SMARCA2 activ	hcDAF12 agonist	DAX1 inh-1	DAX1 inh-2	hgDAF12 agonist	ssDAF-12 act	SMARCA2 act conf	GAL4-VP16 Luc
O=[N+]([O-])c1cccc(/C=C/c2ccc3cccc(O)c3n2)c1	6.0	-1.5	1.2	0.1	3.4	-1.3	nt	nt
CCN(CC)CCCNC(=O)c1cc2c(Cl)nc3ccccc3c2s1	17.7*	2.7	1.5	1.0	3.2	-0.8	23.2*	0.9
O=C(c1cccc(Cl)c1)N1CCN(S(=O)(=O)c2ccc(Cl)s2)CC1	0.1	-1.8	0.2	-1.1	-0.7	-0.7	nt	nt
COc1cccc2sc(Nc3nnc(-c4cccs4)o3)nc12	15.2*	3.8	-0.9	0.2	5.6	0.1	-2.4	14.1*
CN(C)CCN(C(=O)c1ccc2ccccc2c1)c1nc2cc3c(cc2s1)OCO3	10.8*	1.9	3.2	2.3	5.7	-1.1	1.2	1.5
O=C(NCCNC(=O)c1ccccc1)c1ccccc1	1.8	-1.2	0.2	0.4	1.0	-0.6	nt	nt
COc1cc2c(cc1OC)-c1cc(Nc3ccccc3)nc(=O)n1CC2	4.4	-4.0	-1.8	-0.3	-4.2	-2.2	nt	nt
CCCNC(=O)CCn1nc(-c2ccc(C)cc2)c2ccccc2c1=O	1.0	-2.0	-0.4	-0.2	-0.4	-1.2	nt	nt
COc1cccc2c1nc(C)c1cc(C)oc12	-0.1	-0.3	0.7	0.3	6.0	-0.3	nt	nt
Cn1nnc(-c2ccc(OCc3ccccc3F)cc2)n1	11.4*	1.8	1.6	3.8*	8.6	1.0*	7.1	12.9*
O=C(Nc1cc(Cl)ccc1Oc1ccccc1)c1ccccc1F	8.9*	-1.8	-0.5	-1.0	-1.1	-1.4	-3.7	1.4
O=C1/C(=C/c2cccnc2)SC(=S)N1CCc1ccccc1	8.7*	2.4	0.4	0.0	-1.7	-0.6	0.8	1.4
COC(=O)c1cccc(Oc2cccc(C(F)(F)F)c2)n1	11.0*	-1.5	-0.3	0.1	-0.3	-0.8	1.7	2.2
CCc1ccc(-n2c(=O)c3ccccc3n(CC(=O)NCc3ccco3)c2=O)cc1	8.6*	-1.8	-2.1	-0.9	-0.4	-2.0	-3.7	-0.9
COc1cccc(OCC(O)CN2CCN(c3ccc(F)cc3)CC2)c1 (centres undefined)	-1.1	-0.5	-1.1	-0.2	-2.9	-0.8	nt	nt
CCN=C1S/C(=C\c2cn(CC(=O)NCc3ccco3)c3ccccc23)C(=O)N1CC	8.1*	-4.1	-1.6	-0.7	-2.3	-2.1	9.9*	4.3
